Screening data deposited in PubChem by National Center for Advancing Translational Sciences (NCATS).
ELG1 genotoxic – induces genotoxicity in HEK293T cells with luciferase-tagged ELG1. HEK293T ELG1-luciferase reporter, luminescence, 16 h. Potency, µM (doses to about 46 µM), inactives show top-dose activity change, positive = activation, hits mostly activators. 330,000 tested, 1.3% active; note: % of control where 0% means no effect; nearly all actives have a fitted effect of over 60% in size
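Genotoxic stress is detected as increased luminescence from luciferase-tagged ELG1 in HEK293T cells, measured with ONE-Glo after a 16 hr treatment at 37 °C.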
FLuc counter – counter-screen for miR-21 project: firefly luciferase inhibitors or activators; AID 588342; Potency, µM (top dose mostly 57.5 µM), inactives show at the top dose activity change, negative = inhibition, most hits filed as inhibitors; purified FLuc, Km substrates, luminescence inhibition; P08659; 360,000 tested, 6.9% active;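 note: plate controls were vehicle for no effect and reference inhibitor for full effect; nearly all actives have a fitted effect of over 55% in size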
Target sequence (P08659 whole entry, looked up): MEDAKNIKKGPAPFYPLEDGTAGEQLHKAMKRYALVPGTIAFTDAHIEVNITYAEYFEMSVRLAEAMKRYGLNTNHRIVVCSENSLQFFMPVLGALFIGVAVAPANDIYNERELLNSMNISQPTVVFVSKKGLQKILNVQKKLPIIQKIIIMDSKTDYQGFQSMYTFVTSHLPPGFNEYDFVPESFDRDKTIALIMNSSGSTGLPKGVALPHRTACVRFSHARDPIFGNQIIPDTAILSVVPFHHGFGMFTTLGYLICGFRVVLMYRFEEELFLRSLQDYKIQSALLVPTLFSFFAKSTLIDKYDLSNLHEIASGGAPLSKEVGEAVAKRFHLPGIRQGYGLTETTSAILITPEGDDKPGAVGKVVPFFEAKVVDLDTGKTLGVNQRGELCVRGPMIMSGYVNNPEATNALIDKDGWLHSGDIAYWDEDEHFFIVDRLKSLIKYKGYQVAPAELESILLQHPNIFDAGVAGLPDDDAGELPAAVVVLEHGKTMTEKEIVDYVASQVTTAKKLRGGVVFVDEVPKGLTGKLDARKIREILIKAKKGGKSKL
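Purified P. pyralis luciferase (10nM final) with 10uM D-luciferin and 10uM ATP (Km levels) in 50mM Tris acetate pH 7.5, 10mM Mg acetate, 0.01% Tween-20, 0.05% BSA; qHTS 6-point titration, ~60 µM downward; luminescence read.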
SMN2 splice enh – increases expression of the SMN2 splice variant; HEK293 SMN2-luciferase splicing reporter, luminescence, 30-36 h; Potency, µM (titrated, usually from 46.1 µM), inactives show at the top dose activity change, positive = activation, hits mostly activators; 210,000 tested, 2.8% active; note: % of control where 0% means no effect; nearly all actives have a fitted effect of over 55% in size
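HEK293 cells carry an SMN2 […]–luciferase reporter in which exon 7 inclusion puts luciferase in frame. Cells were plated 10-12 h before compound addition, then incubated 30-36 h at 37C. ONE-Glo luminescence was read; sodium butyrate at 4.5 mM final served as control.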
ELG1 DNA repair – inhibitors of ELG1-dependent DNA repair in HEK293T cells | HEK293T ELG1-luciferase reporter, luminescence, 16 h; DNA damage induced by 5-fluorouridine | AID 504467 | 330,000 tested, 2.3% active | Potency, µM (doses to about 46.1 µM), for inactives: at the top dose activity change, negative = inhibition, most hits filed as inhibitors; note: % is set by controls: 0 for no effect and ±100 for the full control effect; nearly all actives have a fitted effect of over 55% in size
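DMSO vehicle served as the neutral condition. Each well held 2,000 cells given 5-fluorouridine plus compound; after 16 hr at 37 °C/5% CO2, ONE-Glo was added and luciferase measured 30 min later.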
NPC1 promoter act – activates the NPC1 promoter | Huh7 NPC1 promoter luciferase reporter, 24 h | Potency, µM (titrated, usually from 9.22 µM), inactives show at the top dose activation, actives largely listed as activators | 320,000 tested, 2.4% active | AID 485313; note: % of control where 0% means no effect; nearly all actives have a fitted effect of over 60% in size
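Stable NPC1-promoter luciferase Huh7 line; cpd (DMSO) 24 h, 37 °C, 5% CO2; Amplite luciferase reagent 10 min RT; luminescence readout. qHTS format.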
Rab9 prom act – activators of Rab9 promoter | Huh7 Rab9 promoter-luciferase reporter, luminescence, 24 h | AID 485297 | Potency, µM (titrated, usually from 9.22 µM), for the others: at the highest dose activation, negative = inhibition, actives largely listed as activators | 320,000 tested, 2.8% active; note: % of control where 0% means no effect; nearly all actives have a fitted effect of over 60% in size
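Using Huh7 cells stably transfected with Rab9 promoter–luciferase, compounds were incubated 24 h at 37 °C, 5% CO2; luciferase luminescence was read 10 min after reagent addition.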
* marks the source's active call; other numbers are inactive results; u = inconclusive; x = no result given; [ ] = dose if it differs, or a comment. Only some compounds are listed: those with a hit (about 9.2% of all), similar ones and a draw of the others. Calls come from the whole dose curve; as a rule, active = well fitted curve in the direction sought with a large enough effect; inconclusive = small, poorly fitted or top-dose-only effect, or another doubt; inactive = no such curve, though single readings can be large; an effect the other way counts as inactive or inconclusive. Potency is the fitted concentration of half-maximal effect.

SMILES | ELG1 genotoxic | FLuc counter | SMN2 splice enh | ELG1 DNA repair | NPC1 promoter act | Rab9 prom act
Cc1ccc2nc(NC(=O)C3CCCN(S(=O)(=O)c4cnc[nH]4)C3)sc2c1 (centres undefined) | 5% | 12µM* | u | u | u | u
Cc1ncsc1C(=O)NCc1ccc(N2CCCC2=O)cc1 | 2% | -8% | -44% | u | 6% | -6%
Cc1ccc(O)c(NC(=O)c2cc(-c3ccc4c(c3)OCO4)on2)c1 | x | u | 17% | x | x | x
Cc1ccc(NCC(=O)N/N=C/c2cc3ccccc3nc2Cl)cc1 | 5% | 15µM* | -6% | 4% | -2% | -4%
C/C(=N\NC(=O)c1cccc(N/N=C(\C)c2cc(O)ccc2O)c1)c1cc(O)ccc1O | -15% | 12µM* | -56% | 16µM* | -18% | -35%
Cc1ccc(Cn2c(C)c3cnn(CC(=O)N4CCN(c5cc(C)ccc5C)CC4)c(=O)c3c2C)cc1 | x | u | -39% | x | x | x
COc1ccc(OCc2nc3ccc(S(=O)(=O)Nc4ccccc4Cl)cc3[nH]2)cc1 | -2% | -1% | -36% | -21% | -1% | 0%
CC1CC(C)CN(C(=O)COC(=O)/C=C/c2cccc([N+](=O)[O-])c2)C1 (centres undefined) | 2% | -8% | x | -8% | -4% | 6%
CC(OC(=O)C1CCN(S(=O)(=O)c2ccc(Cl)cc2)CC1)C(=O)N1CCc2ccccc21 (centres undefined) | -14% | 1% | -19% | -12% | -1% | 1%
CN1CCC=C(C(=O)N2c3ccccc3Sc3ccc(Cl)cc32)C1 | -1% | 5% | x | 29% | -5% | -1%
Cc1ncc(CO)c(/C=N/N=C/c2ccccc2O)c1O | u | 2.4µM* | 23% | u | 1% | -3%
COc1ccc(Nc2nc(-c3cccs3)cs2)cc1 | 1.5µM* | 0.67µM* | 10µM* | u | 2.5µM* | 2µM*
CCOC(=O)c1csc(NC(=O)Nc2cccc(Cl)c2)n1 | 1% | -2% | -17% | 5% | 1% | -1%
O=C(COc1ccc(Cl)cc1)NCC(c1cccs1)S(=O)(=O)c1ccc(F)cc1 (centres undefined) | x | -11% | x | x | x | x
CCOC(=O)N/N=C\c1ccc([N+](=O)[O-])s1 | -15% | -9% | -33% | 21µM* | 3% | 19%
Cc1ccc(S(=O)(=O)Oc2ccc(/C=N/NC(=O)c3cccnc3)cc2)cc1 | 3% | -7% | 9% | 5% | 0% | -4%
O=C(/C=C/c1ccc(F)cc1)Nc1nc2ccccc2[nH]1 | u | u | 11µM* | u | 1.3µM* | 0.63µM*
C=C1C(=O)C=C2CN(C(=O)c3ccccc3)[C@@](Cc3ccc(F)cc3)(C(=O)OC)[C@@H]12 | -8% | -12% | -84% | 2.9µM* | -39% | -49%
CCOC(=O)c1ccc(COC(=O)c2ccc3c(c2)-c2ccccc2C3=O)cc1 | -1% | 1% | -20% | -1% | -6% | 0%
CSc1ccccc1NC(=O)C1CC(c2c(F)cccc2Cl)=NO1 (centres undefined) | u | 17µM* | x | u | 14% | 16%
N#Cc1c(N2CCCC2)nc(N)c2c(N)nc(N3CCCC3)cc12 | 13% | u | 11µM* | u | 23% | u
Cn1c(CC(=O)Nc2ccccc2F)nnc1SCC(=O)Nc1nccs1 | 1% | 1% | x | -3% | -3% | 6%
COc1ccc(CN2C(=NC(=O)c3ccccc3)SC3CS(=O)(=O)CC32)cc1 (centres undefined) | 11% | 3% | x | 16% | -1% | 6%
COc1ccc(CC(=O)Nc2ccc(-c3ccc4nnc(C)n4n3)cc2)cc1OC | 21µM* | 0% | 18µM* | u | -11% | -19%
O=C(c1ccc(Cn2c(=O)[nH]c3ccccc3c2=O)cc1)N1CCN(c2ccc(F)cc2)CC1 | 2% | 1% | -19% | 18µM* | 0% | -2%
O=C(COc1ccccc1)Nc1cc(Cl)ccc1Cl | 20% | u | x | u | 15% | 4%
COC(=O)c1cc(S(=O)(=O)Nc2cc(OC)cc(OC)c2)c[nH]1 | -2% | 0% | x | -5% | -3% | -5%
COc1cc(C)c(NC(=S)NCCCN2CCOCC2)cc1OC | 1% | -2% | 62% | 9% | -1% | -8%
